PI4K2A block: qHTS for small molecular inhibitors of PI4K2A; Phosphatidylinositol 4-kinase type 2-alpha (Homo sapiens), Q9BTU6; purified PI4K2A, ADP-Glo luminescence, 1 h; hits give low values; activity change, negative = inhibition, % at 76.9 µM; hit rate 0.13% among 420,000; AID 1346378, 2018; in the data active = activity change below about -50%; inconclusive = mostly about -30% to -49%;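 also: -100% = wells without enzyme as full effect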
Target sequence (Q9BTU6 whole entry, looked up): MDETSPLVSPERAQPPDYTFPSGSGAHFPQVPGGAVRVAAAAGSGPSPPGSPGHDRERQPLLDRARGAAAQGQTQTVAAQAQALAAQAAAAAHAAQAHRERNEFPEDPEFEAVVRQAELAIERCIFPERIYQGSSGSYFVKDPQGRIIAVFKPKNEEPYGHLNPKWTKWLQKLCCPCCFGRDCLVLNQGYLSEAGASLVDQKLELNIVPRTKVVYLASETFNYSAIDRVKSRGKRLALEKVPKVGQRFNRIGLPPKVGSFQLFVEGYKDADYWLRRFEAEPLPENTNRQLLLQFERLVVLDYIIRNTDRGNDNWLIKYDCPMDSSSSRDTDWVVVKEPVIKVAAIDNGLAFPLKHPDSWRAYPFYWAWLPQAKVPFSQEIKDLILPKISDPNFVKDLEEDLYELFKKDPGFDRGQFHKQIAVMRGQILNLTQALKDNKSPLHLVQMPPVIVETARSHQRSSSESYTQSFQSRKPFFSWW
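Compounds are screened against recombinant PI4K2A using PI as substrate and ATP, the latter dispensed at 300 microM. Reactions run one hour at ambient temperature before ADP-Glo detection; full inhibition defined by wells lacking enzyme.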
Nrf2 block: Nrf2 qHTS screen for inhibitors | hit rate 2.1% among 360,000 | Potency, µM (top dose mostly 46 µM), inactives show at the top dose activity change, negative = inhibition, hits mostly inhibitors | A549 ARE-Fluc reporter, luciferase luminescence, 18-24 h | AID 504444, 2011; also: potency is read from the fitted curve at half-maximal effect; nearly all actives have a fitted effect of over 60% in size
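Reporter: ARE-Fluc in A549. Exposure: 18-24 h, 37 °C, 5% CO2, 5% FBS OPTI-MEM. Readouts: fluorescent cytotoxicity (CellTiter-Fluor), then luminescent Nrf2 signal after BugLite.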
Giardia killer: Small Molecules that selectively kill Giardia lamblia: qHTS; Giardia lamblia trophozoite viability; activity change, % at 7.66 µM, hits read low; hit rate 0.15% among 340,000; AID 540267, 2011; in the data active = activity change below about -80%; inconclusive = between about -30% and that limit;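 also: parasites exposed to compound for two days anaerobically before the ATP read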
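Killing of trophozoites was scored by loss of ATP luminescence after a 48 hrs anaerobic exposure to compounds at 37 deg C, using 100 cells per well.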
KB-V1 cytotox: qHTS assay for MDR1-selective chemotherapeutics: Primary screen using the drug-selected MDR subline cells KB-V1 | KB-V1 MDR cells viability, CellTiter-Glo, 72 h | Potency, µM (titrated, usually from 46.1 µM), actives largely listed as cytotoxic | hit rate 3.4% among 400,000; also: potency is read from the fitted curve at half-maximal effect; nearly all actives have a fitted effect of over 60% in size
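Cytotoxicity toward P-gp-expressing KB-V1 cells was determined as loss of CellTiter-Glo luminescence after 72 h at 37 degrees C. Compounds were tested in quantitative HTS format across a concentration range, with curves fitted to normalized data.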
A549 viability: Nrf2 qHTS screen for inhibitors: counterscreen for cytotoxicity | A549 ARE-Fluc cells, CellTiter-Fluor viability, 18-24 h | Potency, µM (doses to about 46 µM), inactives show top-dose activity change, negative = cytotoxicity, hits mostly inhibitors | hit rate 0.16% among 390,000; also: potency is read from the fitted curve at half-maximal effect
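A549 ARE_Fluc cells in 5% FBS OPTI-MEM were exposed to compounds in concentration-response for 18-24 h at 37 deg C. Viability was read by CellTiter-Fluor fluorescence (Ex 405/Em 525) after 30 min, before the luciferase read.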
KB-3-1 cytotox: qHTS assay for MDR1-selective chemotherapeutics: Primary screen using the parental adenocarcinoma cell KB-3-1. AID 1347075, 2019. hit rate 1.4% among 400,000. KB-3-1 viability, CellTiter-Glo ATP luminescence, 72 h. Potency, µM (series often up to 46.1 µM), most hits filed as cytotoxic; also: potency is read from the fitted curve at half-maximal effect; nearly all actives have a fitted effect of over 60% in size
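Using CellTiter-Glo luminescence, growth of non-resistant KB-3-1 adenocarcinoma cells is assessed 72 h after pin-tool compound addition at 37 °C. Normalized responses across the concentration series yield fitted curves.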
An asterisk follows results filed as active; i = inactive; ? = inconclusive; . = no result shown; ! = not active in a repeat. Shown are actives, neighbours in structure and some others; about 5.7% of the full set was active somewhere. Unless noted, calls follow the shape of the dose curve; as a rule, active = well fitted curve in the direction sought with a large enough effect; inconclusive = small, poorly fitted or top-dose-only effect, or another doubt; inactive = no such curve, though single readings can be large; an effect the other way counts as inactive or inconclusive. Unless noted, % is scaled to controls: 0 for no effect and ±100 for the full control effect.

SMILES | PI4K2A block | Nrf2 block | Giardia killer | KB-V1 cytotox | A549 viability | KB-3-1 cytotox
O=C(c1ccco1)N1CCN(C(=O)c2ccco2)CC1 | -8 | . | . | i | . | i
O=[N+]([O-])c1cc(C(F)(F)F)ccc1N1CCN(S(=O)(=O)c2ccc3c(c2)CCCC3)CC1 | 1 | 15µM* | 16 | 5.2µM* | -19% | ?
COc1ccc(NC(=O)C(=O)NCC(c2ccco2)N2CCc3ccccc32)cc1 (centres undefined) | 1 | -5% | 1 | ? | -7% | ?
COc1ccc2nc(SCC(=O)O)nc(C)c2c1 | -3 | 23% | -6 | i | -1% | i
COC(=O)C1CN(Cc2ccc(F)cc2)CCS(=O)(=O)N1Cc1cn(Cc2ccc(F)cc2)nn1 (centres undefined) | -4 | . | . | . | . | .
CC(C)Oc1ccc(CNC(=O)CC(c2ccccc2)c2cc(Cl)ccc2O)cc1 (centres undefined) | 2 | ? | -6 | 23µM* | ? | i
COc1ccccc1NC(=O)CC(=O)CSc1nnc(-c2ccc(C)cc2)n1-c1ccccc1 | -5 | 15% | -16 | 13µM* | -3% | i
CCCn1c(SCc2nc3sc(C)c(C)c3c(=O)[nH]2)nc2ccccc2c1=O | -4 | 4% | -3 | 9.2µM* | 9% | i
Cc1cc(C)c(OCCCCNCc2ccccc2)c(Cl)c1 | 8 | -24% | 1 | 8.2µM* | ? | ?
COc1ccccc1C(=O)Nc1nc2ccc(S(C)(=O)=O)cc2s1 | 9 | ? | -11 | 5.8µM* | -15% | i
CC(C)C(C(=O)OCC(=O)c1cccc([N+](=O)[O-])c1)N1C(=O)[C@@H]2[C@H]3CC[C@H](C3)[C@@H]2C1=O (some centres undefined) | 8 | -22% | 14 | 21µM* | -1% | i
CC(=O)Nc1ccc(NC(=S)NC(=O)/C=C/c2ccc(Cl)cc2)cc1 | 0 | ? | 7 | i | 0% | i
C=CCN1[C@@H](C(C)C)COCCS1(=O)=O | . | . | . | i | . | i
CCCN1CNc2c(c(=O)[nH]c(=S)n2CCc2cc(OC)ccc2OC)C1 | . | -11% | 1 | . | ? | .
CC(C)(C)n1ncc2c(=O)n(CC(=O)OCc3ccccc3)cnc21 | -8 | ? | ? | i | 0% | i
Cc1noc(C)c1COc1cccc(C(=O)Nc2ccc(Br)cc2F)c1 | -1 | 23µM* | 5 | 2.9µM* | ? | 6.5µM*
CCN1C(C(=O)c2ccccc2)=C(OC(=O)COc2ccc(C)cc2)c2ccccc2S1(=O)=O | 4 | 23µM* | . | . | ? | .
O=C(C1CC1)N1CCN(c2nc3ccccc3s2)CC1 | 1 | -14% | -6 | ? | -3% | i
O=C(NNc1nc(-c2ccccc2)c2cc(Br)ccc2n1)c1ccc(S(=O)(=O)N2CCCCC2)cc1 | -2 | -13% | 7 | 3.3µM* | 2% | i
CC1CCCCN1CC(O)COCCC12CC3CC(CC(C3)C1)C2 (centres undefined) | -6 | -18% | 8 | ? | ? | 16µM*
CS(=O)(=O)N(CC(=O)N1CCCCCC1)c1cccc(Br)c1 | 3 | 2% | -9 | 21µM* | 0% | i
Cc1ccc(NC(=O)C2=C(c3ccccc3)S(=O)(=O)CCS2(=O)=O)cc1 | ? | 21µM* | -16 | ? | ? | ?
CCCc1nc2ccccc2c(=O)n1/N=C/c1ccccc1O | -6 | -3% | -15 | 16µM* | -2% | i
Cc1nn(C)c(C)c1CN(C)C(=O)c1nn2c(c1Br)NC(c1cccs1)CC2C(F)(F)F (centres undefined) | -6 | 8.2µM* | -3 | i | 1% | i
Cc1ccc(C)c(C(=O)Nc2cc(C)nn2-c2nc(C)cc(C)n2)c1 | -12 | ? | 15 | ? | -7% | 21µM*
SMILES | PI4K2A block | Nrf2 block | Giardia killer | KB-V1 cytotox | A549 viability | KB-3-1 cytotox
Cc1cccc(C)c1-n1nnnc1C(c1ccnc2ccccc12)N1CCN(c2ccccc2F)CC1 (centres undefined) | -4 | . | . | 16µM* | . | ?
C=CCn1c(C)cc(C2=NNC(=NCc3ccccc3)SC2)c1C | 0 | ? | 17 | 9.2µM* | -19% | ?
COc1ccc(Cc2nc3ccccc3n2Cc2ccccc2F)cc1 | -1 | 18µM* | . | i | -5% | i
CCn1c(SCC(=O)c2ccc(Cl)cc2)nnc1-c1cccs1 | 1 | ? | -10 | ? | 4% | i
Cn1c(=O)c2[nH]c(COc3ccccc3)nc2n(C)c1=O | 9 | -20% | 0 | i | 22% | i
O=C(NC1CCCCC1)c1ccccc1NC(=O)C1CC1 | -3 | 10% | -2 | 16µM* | -1% | i
CCOC(=O)N1CCN(Cc2nc3cc(NC(=O)CC)ccc3n2C)CC1 | 5 | -8% | 1 | i | 6% | i
CCCCNC(=O)C[C@H]1C[C@@]2(C(=O)OC)C(=C[C@H](C(C)C)O[C@@H]2C2CC2)N(Cc2ccc(Cl)cc2Cl)C1=O | -1 | . | . | . | . | .
COc1cc(-c2cc3n(C)c(C)c(CCC(=O)NC4CCC(C)CC4)c(=O)n3n2)cc(OC)c1OC (centres undefined) | 3 | . | . | . | -4% | .
O=C(NC1CCCCN(Cc2cccc(Cl)c2)C1=O)c1ccccc1 (centres undefined) | 4 | . | . | . | . | .
O=S(=O)(N[C@@H]1CCCC[C@@H]1N1CCOCC1)c1ccc(Cl)cc1 | -1 | . | . | . | . | .
COC(=O)c1cccc(Cn2ccc3ccc(-c4ccc5ccn(C(=O)c6ccc(C)cc6)c5c4)cc32)c1 | -3 | . | . | . | . | .
CC(C)(C)c1ccc(C(=O)Nc2onc3c2CCCC3)cc1 | 2 | -10% | . | i | -5% | i
CC(C)Nc1ncnc2c1cnn2-c1ccc(Cl)cc1 | 1 | ? | ? | ? | 3% | 7.3µM*
COc1ccc2c(c1)CNC2CS(=O)(=O)NCc1ccc(F)cc1 (centres undefined) | -3 | . | . | . | . | .
COC(=O)c1ccccc1NC(=O)Cn1nnc(-c2ccc(OC)cc2)n1 | 1 | -26% | -11 | 15µM*! | -14% | i
